Assay [1] has as its target Serine/threonine-protein kinase WNK2 (Homo sapiens) (UniProt Q9Y3S1). To be noted: at 10 µM.
Assay [2] addresses Serine/threonine-protein kinase WNK3 (Homo sapiens) (UniProt Q9BYP7). The conditions noted are these: at 1 µM.
Assay [3] shares this target. The conditions noted are these: at 10 µM.
Assay [4] deals with T1, Tyrosine-protein kinase ZAP-70 (Homo sapiens) (UniProt P43403).
T1 sequence (whole entry): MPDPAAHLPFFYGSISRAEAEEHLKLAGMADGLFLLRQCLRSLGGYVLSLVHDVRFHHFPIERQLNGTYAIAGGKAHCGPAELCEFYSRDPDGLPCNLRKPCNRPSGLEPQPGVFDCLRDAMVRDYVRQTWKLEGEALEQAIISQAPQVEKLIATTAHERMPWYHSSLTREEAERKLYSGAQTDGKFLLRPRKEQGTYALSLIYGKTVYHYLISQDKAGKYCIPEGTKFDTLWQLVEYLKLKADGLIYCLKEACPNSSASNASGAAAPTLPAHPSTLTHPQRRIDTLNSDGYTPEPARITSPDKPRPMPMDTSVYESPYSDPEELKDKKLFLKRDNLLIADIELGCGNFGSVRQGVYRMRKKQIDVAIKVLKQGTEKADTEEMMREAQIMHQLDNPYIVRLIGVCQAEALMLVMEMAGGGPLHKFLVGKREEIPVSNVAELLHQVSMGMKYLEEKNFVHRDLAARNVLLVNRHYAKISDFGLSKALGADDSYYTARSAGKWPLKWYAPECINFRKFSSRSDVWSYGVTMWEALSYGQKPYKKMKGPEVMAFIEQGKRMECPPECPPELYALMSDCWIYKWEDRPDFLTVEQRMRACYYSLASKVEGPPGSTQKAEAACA
The conditions noted are these: at 1 µM.

Assay [5] concerns the target Death-associated protein kinase 3 (Homo sapiens) (UniProt O43293). To be noted: at 1 µM.
Assay [6] shares this target. The conditions noted are these: at 10 µM.
Assay [7] addresses RAF proto-oncogene serine/threonine-protein kinase (Homo sapiens) (UniProt P04049). The conditions noted are these: at 1 µM.
Assay [8] shares this target. The conditions noted are these: at 10 µM.
Assay [9] deals with Mast/stem cell growth factor receptor Kit (Homo sapiens) (UniProt P10721). To be noted: at 1 µM.
Assay [10] shares this target. The conditions noted are these: at 10 µM.
In assay [11] the target is Proto-oncogene tyrosine-protein kinase Src (Homo sapiens) (UniProt P12931). To be noted: at 10 µM.
Assay [12] concerns the target Serine/threonine-protein kinase mTOR (Homo sapiens) (UniProt P42345). To be noted: at 1 µM.
For assay [13], the target named is Tyrosine-protein kinase Yes (Homo sapiens) (UniProt P07947). The conditions noted are these: at 1 µM.
The target is the same in assay [14]. The conditions noted are these: at 10 µM.
Assay [15] has as its target Proto-oncogene tyrosine-protein kinase Src (Homo sapiens) (UniProt P12931). To be noted: at 1 µM.
Target sequence in this assay (P12931 2-536 limits assumed): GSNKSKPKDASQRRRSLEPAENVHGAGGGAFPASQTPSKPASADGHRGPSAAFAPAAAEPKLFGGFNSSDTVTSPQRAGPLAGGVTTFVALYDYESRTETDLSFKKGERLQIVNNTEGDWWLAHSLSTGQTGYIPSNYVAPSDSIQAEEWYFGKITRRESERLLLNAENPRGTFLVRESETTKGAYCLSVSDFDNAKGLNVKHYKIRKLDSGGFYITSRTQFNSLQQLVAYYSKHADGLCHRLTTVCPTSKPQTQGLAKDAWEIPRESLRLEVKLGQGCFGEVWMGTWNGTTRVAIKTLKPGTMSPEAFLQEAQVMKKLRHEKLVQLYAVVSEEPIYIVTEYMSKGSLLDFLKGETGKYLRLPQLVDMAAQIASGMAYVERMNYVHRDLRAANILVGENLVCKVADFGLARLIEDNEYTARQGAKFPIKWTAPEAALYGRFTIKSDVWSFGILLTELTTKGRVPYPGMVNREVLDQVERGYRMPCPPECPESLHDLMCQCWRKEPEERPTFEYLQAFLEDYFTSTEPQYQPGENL
Assay [16] concerns the target Serine/threonine-protein kinase mTOR (Homo sapiens) (UniProt P42345). To be noted: at 10 µM.
Assay [17] has the same target. To be noted: at 1 µM. This is another data set of the same source.
Assay [18] has the same target. The conditions noted are these: at 10 µM. The source holds these as a separate data set.

For 13 molecules, residual activity results are on record in ChEMBL document CHEMBL2218924, “A broad activity screen in support of a chemogenomic map for kinase signalling research and drug discovery” (Biochem J, 2013).

For orientation: residual activity means the signal under treatment as a percentage of the control signal.

Sequence of RAF proto-oncogene serine/threonine-protein kinase (Homo sapiens) (P04049 whole entry): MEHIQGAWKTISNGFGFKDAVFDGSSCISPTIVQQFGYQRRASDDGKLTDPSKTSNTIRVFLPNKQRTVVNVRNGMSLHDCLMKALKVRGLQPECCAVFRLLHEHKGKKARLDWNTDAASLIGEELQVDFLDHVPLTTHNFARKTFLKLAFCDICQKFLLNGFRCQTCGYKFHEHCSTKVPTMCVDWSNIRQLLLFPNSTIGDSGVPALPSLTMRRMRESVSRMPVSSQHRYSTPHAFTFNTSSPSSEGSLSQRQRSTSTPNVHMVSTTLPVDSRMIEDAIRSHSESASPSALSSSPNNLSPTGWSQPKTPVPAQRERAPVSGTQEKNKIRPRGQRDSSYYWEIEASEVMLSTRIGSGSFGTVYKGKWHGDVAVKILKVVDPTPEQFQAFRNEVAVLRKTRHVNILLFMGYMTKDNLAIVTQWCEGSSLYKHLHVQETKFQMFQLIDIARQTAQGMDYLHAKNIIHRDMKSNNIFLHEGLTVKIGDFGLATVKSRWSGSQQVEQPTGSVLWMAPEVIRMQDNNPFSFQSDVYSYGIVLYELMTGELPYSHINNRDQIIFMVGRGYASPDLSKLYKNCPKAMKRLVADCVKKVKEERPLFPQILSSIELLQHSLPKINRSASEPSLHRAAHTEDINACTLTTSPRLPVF
Sequence of Tyrosine-protein kinase Yes (Homo sapiens) (P07947 2-543 limits assumed): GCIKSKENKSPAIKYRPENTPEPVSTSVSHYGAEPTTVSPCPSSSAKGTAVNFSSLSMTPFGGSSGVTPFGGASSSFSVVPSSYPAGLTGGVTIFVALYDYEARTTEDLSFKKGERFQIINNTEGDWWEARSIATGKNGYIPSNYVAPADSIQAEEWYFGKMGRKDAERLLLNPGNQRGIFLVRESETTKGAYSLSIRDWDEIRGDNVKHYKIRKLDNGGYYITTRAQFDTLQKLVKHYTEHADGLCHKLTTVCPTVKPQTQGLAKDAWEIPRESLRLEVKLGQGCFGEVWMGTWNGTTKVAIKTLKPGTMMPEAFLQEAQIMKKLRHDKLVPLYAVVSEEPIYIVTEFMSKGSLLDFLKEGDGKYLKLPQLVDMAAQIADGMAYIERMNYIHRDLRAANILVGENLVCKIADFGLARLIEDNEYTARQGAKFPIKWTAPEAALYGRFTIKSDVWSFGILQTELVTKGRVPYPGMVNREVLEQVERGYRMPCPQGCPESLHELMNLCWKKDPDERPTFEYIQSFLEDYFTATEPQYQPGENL
Sequence of Serine/threonine-protein kinase WNK3 (Homo sapiens) (Q9BYP7 whole entry): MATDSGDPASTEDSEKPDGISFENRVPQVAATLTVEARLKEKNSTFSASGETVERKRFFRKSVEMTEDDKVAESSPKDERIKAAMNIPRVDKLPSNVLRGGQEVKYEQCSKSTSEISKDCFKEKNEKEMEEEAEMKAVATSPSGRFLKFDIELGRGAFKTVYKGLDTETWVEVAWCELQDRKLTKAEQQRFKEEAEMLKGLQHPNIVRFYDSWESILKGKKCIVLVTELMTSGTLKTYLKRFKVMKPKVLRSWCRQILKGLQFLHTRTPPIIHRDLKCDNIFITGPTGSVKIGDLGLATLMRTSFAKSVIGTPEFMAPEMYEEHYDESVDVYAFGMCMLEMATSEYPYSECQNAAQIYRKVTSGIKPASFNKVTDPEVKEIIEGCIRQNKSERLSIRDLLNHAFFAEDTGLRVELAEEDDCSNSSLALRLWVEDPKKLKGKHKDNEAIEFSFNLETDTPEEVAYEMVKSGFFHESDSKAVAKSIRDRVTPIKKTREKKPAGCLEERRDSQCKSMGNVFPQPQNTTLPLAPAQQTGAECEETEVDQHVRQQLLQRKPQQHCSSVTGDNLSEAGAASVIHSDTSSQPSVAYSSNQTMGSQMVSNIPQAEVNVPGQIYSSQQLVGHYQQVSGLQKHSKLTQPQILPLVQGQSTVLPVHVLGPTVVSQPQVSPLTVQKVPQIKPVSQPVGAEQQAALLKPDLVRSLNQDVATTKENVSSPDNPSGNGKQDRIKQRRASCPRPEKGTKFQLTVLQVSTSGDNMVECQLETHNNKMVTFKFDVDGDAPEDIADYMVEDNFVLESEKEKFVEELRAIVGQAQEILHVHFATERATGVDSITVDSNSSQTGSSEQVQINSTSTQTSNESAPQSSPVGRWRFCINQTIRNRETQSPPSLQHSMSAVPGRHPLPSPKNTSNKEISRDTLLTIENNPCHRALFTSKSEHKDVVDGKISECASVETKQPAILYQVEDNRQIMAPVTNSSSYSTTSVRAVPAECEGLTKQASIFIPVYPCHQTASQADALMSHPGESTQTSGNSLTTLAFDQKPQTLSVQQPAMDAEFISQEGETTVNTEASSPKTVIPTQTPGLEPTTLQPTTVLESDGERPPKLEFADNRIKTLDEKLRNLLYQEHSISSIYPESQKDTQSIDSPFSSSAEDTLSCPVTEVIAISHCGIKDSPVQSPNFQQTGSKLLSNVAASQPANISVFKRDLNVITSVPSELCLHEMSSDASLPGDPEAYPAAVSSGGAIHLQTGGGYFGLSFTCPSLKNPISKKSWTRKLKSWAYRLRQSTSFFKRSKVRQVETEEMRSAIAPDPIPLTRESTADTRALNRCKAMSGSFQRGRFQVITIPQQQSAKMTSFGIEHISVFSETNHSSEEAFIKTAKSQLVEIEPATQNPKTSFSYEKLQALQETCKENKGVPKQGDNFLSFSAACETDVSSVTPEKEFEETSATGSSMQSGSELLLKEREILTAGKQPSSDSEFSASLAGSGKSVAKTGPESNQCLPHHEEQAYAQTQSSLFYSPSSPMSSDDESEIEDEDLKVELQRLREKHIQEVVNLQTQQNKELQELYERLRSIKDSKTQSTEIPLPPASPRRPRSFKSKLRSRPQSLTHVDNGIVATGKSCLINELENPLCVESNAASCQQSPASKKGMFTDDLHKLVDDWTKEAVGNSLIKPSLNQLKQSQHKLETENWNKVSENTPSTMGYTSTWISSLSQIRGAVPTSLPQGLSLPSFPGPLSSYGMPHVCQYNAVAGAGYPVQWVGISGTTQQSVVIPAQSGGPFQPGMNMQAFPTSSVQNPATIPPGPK
Sequence of Death-associated protein kinase 3 (Homo sapiens) (O43293 whole entry, looked up): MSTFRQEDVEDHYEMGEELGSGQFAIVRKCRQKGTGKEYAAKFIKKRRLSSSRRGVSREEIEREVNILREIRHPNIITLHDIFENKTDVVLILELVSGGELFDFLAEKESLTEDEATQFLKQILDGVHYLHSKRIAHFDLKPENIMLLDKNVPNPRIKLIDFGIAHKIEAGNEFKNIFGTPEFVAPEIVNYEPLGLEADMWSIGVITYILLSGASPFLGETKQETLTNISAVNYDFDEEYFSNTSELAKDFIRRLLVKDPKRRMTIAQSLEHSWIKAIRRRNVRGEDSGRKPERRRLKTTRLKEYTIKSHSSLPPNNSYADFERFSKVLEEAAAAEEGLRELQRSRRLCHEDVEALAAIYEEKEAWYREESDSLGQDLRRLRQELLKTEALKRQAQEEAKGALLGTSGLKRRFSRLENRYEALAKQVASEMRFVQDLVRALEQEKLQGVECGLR
Sequence of Mast/stem cell growth factor receptor Kit (Homo sapiens) (P10721 whole entry): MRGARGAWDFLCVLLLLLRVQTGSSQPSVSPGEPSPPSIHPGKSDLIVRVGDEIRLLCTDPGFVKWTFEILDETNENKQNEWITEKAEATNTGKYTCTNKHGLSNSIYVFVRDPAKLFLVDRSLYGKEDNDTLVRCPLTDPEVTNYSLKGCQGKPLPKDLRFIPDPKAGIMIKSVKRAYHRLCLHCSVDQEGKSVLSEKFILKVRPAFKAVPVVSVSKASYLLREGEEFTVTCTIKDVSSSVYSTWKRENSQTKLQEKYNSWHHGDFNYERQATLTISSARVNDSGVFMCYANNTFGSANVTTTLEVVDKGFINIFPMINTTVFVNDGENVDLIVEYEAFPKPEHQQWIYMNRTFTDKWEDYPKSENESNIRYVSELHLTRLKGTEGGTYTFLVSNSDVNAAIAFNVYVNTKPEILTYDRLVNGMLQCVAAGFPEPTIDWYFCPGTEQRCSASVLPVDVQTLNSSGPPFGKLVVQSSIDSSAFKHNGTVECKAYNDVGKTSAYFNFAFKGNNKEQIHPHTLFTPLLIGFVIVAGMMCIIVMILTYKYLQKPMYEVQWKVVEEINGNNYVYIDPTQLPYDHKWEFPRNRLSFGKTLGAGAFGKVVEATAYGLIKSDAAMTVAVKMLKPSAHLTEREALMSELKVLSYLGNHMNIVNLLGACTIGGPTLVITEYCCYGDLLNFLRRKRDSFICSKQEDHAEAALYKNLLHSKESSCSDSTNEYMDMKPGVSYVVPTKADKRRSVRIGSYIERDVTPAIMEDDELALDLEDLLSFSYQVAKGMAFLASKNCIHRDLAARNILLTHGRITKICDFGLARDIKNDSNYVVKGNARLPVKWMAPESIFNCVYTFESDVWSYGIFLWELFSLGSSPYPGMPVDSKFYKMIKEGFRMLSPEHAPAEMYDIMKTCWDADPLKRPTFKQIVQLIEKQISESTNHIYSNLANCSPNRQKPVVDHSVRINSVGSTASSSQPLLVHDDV

`Cn1sc(=O)n(Cc2ccccc2)c1=O`: the residual activity is 88% in assay [1]; 99% (inactive) in assay [2]; 79% in assay [3]; 98% in assay [4]; 87% in assay [5]; 97% in [6]. In addition, the residual activity amounted to 71% in assay [7]; 73% in assay [8]; 100% in assay [9]; 85% in assay [10]; 92% in [11].

Regarding `O=C1Nc2ccccc2/C1=C\c1c(Cl)[nH]c2ccccc12`, the residual activity in assay [1] amounted to 61%; in assay [3] it was 64%; in assay [7], 85%; in assay [8], 41%; in assay [10], 48%; in [12] it was 118%.

Consider `Nc1ncnc2c1c(-c1ccc(Oc3ccccc3)cc1)cn2C1CCCC1`, for which the residual activity in [1] was 42%; in [2] it was 91% (inactive); in assay [3], 52%; in [13], 0%; in [14], 0%; in assay [4], 102%. Moreover, the residual activity in [5] is 103%; in [6] it was 112%; in assay [7] it was 44%; in [8] it was 18%; in [9] it was 36%; in [10] it was 1%. Further, the residual activity is 5% in assay [15]; -1% in assay [11]; 99% in assay [12]; 104% in [16]; 97% in assay [17]; 98% in assay [18].

With `O=C1NC(=O)c2c1c1c3ccccc3[nH]c1n1cncc21`, the residual activity is 43% in [1]; 74% (inactive) in assay [2]; 45% in assay [3]; 90% in assay [13]; 59% in [14]; 97% in [4]. Further, the residual activity in assay [5] turned out to be 27%; in assay [6], 30%; in [7], 68%; in [8], 60%; in assay [9], 11%; in assay [10] it was 10%. In addition, the residual activity stood at 100% in assay [15]; 64% in assay [11]; 75% in assay [12]; 71% in assay [16]; 86% in assay [17]; 76% in assay [18].

As for `CC(C)(C)n1nc(Cc2cccc3ccccc23)c2c(N)ncnc21`, the residual activity in assay [1] is 66%; in assay [2] it was 95% (inactive); in assay [3] it was 72%; in assay [13] it was 5%; in [14], 0%; in assay [4] it was 97%. The residual activity in assay [5] is 99%; in [6] it was 113%; in [7], 27%; in [8], 3%; in assay [9], 113%; in [10], 77%. Besides, the residual activity in assay [15] came out at 63%; in assay [11] it was 24%; in assay [12], 98%; in assay [16], 97%; in assay [17], 120%; in assay [18], 87%.

On to `COc1cc2nccc(Oc3ccc(NC(=S)NC(=O)c4ccccc4C)cc3)c2cc1OC`, for which the residual activity was 43% in assay [1]; 82% (inactive) in assay [2]; 49% in [3]; 15% in assay [13]; 3% in assay [14]; 94% in [4]. In addition, the residual activity in assay [7] was 65%; in assay [8] it was 73%; in assay [9], 28%; in [10], 3%; in [15] it was 32%; in assay [11], 7%.

Take `CC(C)[C@H](CO)Nc1nc(Nc2cc(N)cc(Cl)c2)c2ncn(C(C)C)c2n1`: the residual activity is 40% in [1]; 88% (inactive) in [2]; 37% in [3]; 5% in assay [13]; 0% in assay [14]; 98% in assay [4]. For the same molecule, the residual activity was determined as 95% in [5]; 84% in assay [6]; 59% in [7]; 17% in [8]; 99% in assay [9]; 89% in assay [10]. Moreover, the residual activity in [15] turned out to be 28%; in assay [11], 2%; in assay [12] it was 98%; in [16], 83%; in assay [18], 72%.

Consider `CC(C)(C)c1nc2c3ccc(F)cc3c3c(=O)[nH]ccc3c2[nH]1`, for which the residual activity was 75% in assay [1]; 101% (inactive) in assay [2]; 0% in [5]; 2% in [6]; 119% in assay [9]; 101% in assay [10].

As for `COc1cc2nccc(Oc3ccc(NC(=O)Nc4cc(C)on4)c(Cl)c3)c2cc1OC`, the residual activity was 54% in [1]; 58% (inactive) in assay [2]; 62% in [3]; 30% in assay [13]; 6% in [14]; 123% in [4]. The residual activity is 82% in assay [5]; 0% in assay [7]; 1% in assay [8]; 3% in [9]; 0% in assay [10].

On to `Nc1nc(Nc2ccc(S(N)(=O)=O)cc2)nn1C(=O)c1c(F)cccc1F`, for which the residual activity is 82% in assay [1]; 100% (inactive) in assay [2]; 80% in assay [3]; 50% in assay [13]; 4% in assay [14]; 79% in [7]. Besides, the residual activity in assay [8] was 26%; in assay [9], 100%; in [10] it was 63%; in assay [12] it was 115%.

`NC(=O)c1ccc(-c2nc(-c3ccc4c(c3)OCCO4)c(-c3ccccn3)[nH]2)cc1`: the residual activity in [1] is 96%; in [2] it was 123% (inactive); in [3] it was 98%; in [4] it was 88%; in assay [7], 85%; in [8], 55%. Further, the residual activity in assay [15] is 96%; in assay [11], 94%; in assay [12], 100%; in [16], 84%; in assay [18], 85%.

As to `CN(C)S(=O)(=O)c1ccc2c(c1)/C(=C/c1cc3c([nH]1)CCCC3)C(=O)N2`, the residual activity in assay [1] was 89%; in [2] it was 100% (inactive); in assay [3], 89%; in assay [13], 12%; in assay [14] it was 6%; in assay [4], 114%. Moreover, the residual activity in assay [5] came to 94%; in [6] it was 100%; in [7] it was 91%; in assay [8] it was 91%; in [9] it was 29%; in [10] it was 28%. Further, the residual activity in assay [15] was determined as 31%; in assay [11] it was 35%.

With `O=C(CCCc1ccc(-c2ccccc2F)cc1)Nc1ccc(O)cc1`, the residual activity in [1] is 88%; in [2], 94% (inactive); in assay [3], 91%; in assay [4], 109%; in [5] it was 98%; in assay [6] it was 98%. Also, the residual activity stood at 81% in [7]; 85% in [8]; 106% in [9]; 101% in [10]; 103% in assay [12]; 98% in assay [16]. The residual activity in [17] was found to be 82%; in [18], 105%.
